Rows were chosen to be rich in hits. Some 4% of all compounds tested hit in one or more screens of this group.
p53null 39C tox: qHTS Screen for Compounds that Selectively Target Cancer Cells with p53 Mutations: Cytotoxicity of p53 Null Cells at the Nonpermissive Temperature. AID 904, 2007. Potency, µM (series often up to 46.1 µM), actives largely listed as cytotoxic. actives 0.97% (n = 55,000). H1299 p53-null (neo) cells, 39C, ATPlite viability, 24 h; further: nearly all actives have a fitted effect of over 50% in size
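Temperature-shift cytotoxicity format: compound titrations on p53-null or A138V-expressing H1299 cells held 24 hr at 39C, cell ATP then measured, AC50 from Hill model.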
GPR32 ag: qHTS for Agonists of Human Resolvin D1 Receptor DRV1; CHO-K1 GPR32 beta-arrestin PathHunter luminescence, 90 min; zero percent set by DMSO-only wells; activation, % at 76.9 µM; actives 2.5% (n = 48,000); AID 1346428, 2018;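 active means activation of at least 60% and not above a set upper limit, about 1 call in 100 departs from these limits; inconclusive means activation of 40% to 60%, or above that upper limit; inactive means activation under 40%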
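Agonism was scored by beta-Gal fragment complementation (chemiluminescent read, 1 h detection at ambient temperature) reporting beta-arrestin binding to GPR32 in engineered CHO-K1 cells. Compound treatment lasted 90 min at 37 C, normalized to a DMSO basal control.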
NTMT1 inh: Primary qHTS for Inhibitors of N-terminal methyltransferase 1 (NTMT1): MTaseGlo Assay. NTMT1 MTase-Glo SAH luminescence, purified enzyme. Potency, µM (titrated, usually from 114 µM), most hits filed as inhibitors. actives 2.5% (n = 59,000). AID 1645870, 2021; further: nearly all actives have a fitted effect of over 65% in size
Target sequence (Q9BV86 whole entry, looked up): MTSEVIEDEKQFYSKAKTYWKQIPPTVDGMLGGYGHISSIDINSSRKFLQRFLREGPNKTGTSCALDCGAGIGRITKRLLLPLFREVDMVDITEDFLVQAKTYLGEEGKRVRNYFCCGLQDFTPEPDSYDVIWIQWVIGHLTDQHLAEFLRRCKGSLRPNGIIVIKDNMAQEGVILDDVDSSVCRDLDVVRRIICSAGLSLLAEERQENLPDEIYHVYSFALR
GALC G270D up: A Novel Cell-Based Assay to Identify Small Molecules for B -Galactocerebrosidase | P54803 | 145M-Twi-hGALC-G270D cells (Twitcher mouse brain line with human GALC G270D), HMU-beta-Gal fluorescence, 48 h | Potency, µM (highest dose often 57.5 µM), usual class: activators | actives 0.1% (n = 45,000); further: nearly all actives have a fitted effect of over 65% in size
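Fluorescence readout: HMU-β-gal cleavage by mutant GALC (0.1 mM final, citrate/phosphate pH 5.2 with 1 mg/mL taurocholate), stopped with carbonate/bicarbonate plus Triton X-100. Cells: murine Twitcher 145M-Twi expressing human G270D GALC; qHTS for activators.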
OvCa metastasis: Primary qHTS assay for Inhibitors of ovarian cancer metastasis using an organotypic tumor microenvironment (TME) model; SKOV3ip1-GFP adhesion/invasion on 3D omental model, fluorescence; Potency, µM (top dose mostly 45.8 µM), usual class: inhibitors; actives 0.1% (n = 46,000); AID 1963576, 2024; further: nearly all actives have a fitted effect of over 65% in size
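Adhesion/invasion was scored as fixed GFP-labeled SKOV3ip1 cell counts (488/509 nm), normalized to DMSO and tomatine controls. Cancer cells in serum-free medium, with four compound doses (0.36-46 umol/L), sat 2 hr at RT then 16 hr at 37 C on a 48 hr fibroblast/mesothelial/ECM culture.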
DYRK1A inh: Assay for Inhibitors of Dual-Specificity Tyrosine-(Y)-Phosphorylation Regulated Kinase 1A (Kinase-Glo assay) | shares compounds with NTMT1 inh | recombinant DYRK1A, Kinase-Glo ATP depletion luminescence | Potency, µM (series often up to 76.9 µM), hits mostly inhibitors | actives 80% (n = 100)
CLK4 inh: Confirmation Assay for Inhibitors of CDC-like Kinase 4 (Kinase-Glo Assay): SAR round 2 | shares compounds with NTMT1 inh | recombinant Clk4, Kinase-Glo ATP luminescence, 4.5 h | Potency, µM (highest dose often 76.9 µM), usual class: inhibitors | actives 90% (n = 90) | AID 493204, 2011
NNMT counter: Counterscreen qHTS for Inhibitors of N-terminal methyltransferase 1 (NTMT1): NNMT MTaseGlo assay; AID 1645878, 2021; shares compounds with NTMT1 inh; actives 10% (n = 120); NNMT MTase-Glo luminescence, SAH detection; Potency, µM (titrated, usually from 57.1 µM), usual class: inhibitors
Target sequence (P40261 whole entry, looked up): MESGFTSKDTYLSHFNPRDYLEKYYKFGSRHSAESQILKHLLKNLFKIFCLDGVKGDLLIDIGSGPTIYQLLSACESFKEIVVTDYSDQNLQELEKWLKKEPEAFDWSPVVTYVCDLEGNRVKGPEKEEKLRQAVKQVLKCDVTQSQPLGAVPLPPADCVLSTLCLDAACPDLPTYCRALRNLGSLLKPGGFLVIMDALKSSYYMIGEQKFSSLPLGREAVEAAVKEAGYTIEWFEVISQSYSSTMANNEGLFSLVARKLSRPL
Numbers stand for hits; ! = repeats disagree; [ ] = another dose, or the depositor's remark. Unless noted, the call rests on the fitted dose curve; in most records, active means well fitted curve in the direction sought with a large enough effect; inconclusive means small, poorly fitted or top-dose-only effect, or another doubt; inactive means no such curve, though single readings can be large; an effect the other way counts as inactive or inconclusive.

For C[C@]12CC[C@@H]3c4ccc(O)c(O)c4CC[C@H]3[C@@H]1CCC2=O the results were NTMT1 inh 28µM and NNMT counter 35µM.
`OCc1ccc(-c2ccc(-c3ccc(CO)s3)o2)s1` gave NTMT1 inh inconclusive, OvCa metastasis inactive and NNMT counter inactive.
`CC(C)N1CCc2c(sc(NC(=O)C3CCCC3)c2-c2nc3ccccc3s2)C1` gave NTMT1 inh inactive.
For COc1cc(CC2COC(c3ccc(OC4OC(CO)C(O)C(O)C4O)c(OC)c3)C2CO)ccc1O (stereo unspecified) the results were NTMT1 inh inactive.
`O=C(Cn1nc(-c2ccc3c(c2)OCO3)ccc1=O)NCCc1ccccc1` gave NTMT1 inh inactive.
`COc1cc2c(NC3CCN(C(C)C)CC3)nc(C3CCCCC3)nc2cc1OCCCN1CCCC1` gave NTMT1 inh inconclusive, OvCa metastasis 12µM and NNMT counter inconclusive.
For CC#C[C@@H](CC(=O)O)c1ccc(OCc2cccc(-c3ccc(C(F)(F)F)cc3)c2)cc1 the results were NTMT1 inh 22µM and NNMT counter inconclusive.
C[C@@H](O)c1ccc(-c2ccc3ncnc(NCc4cccs4)c3c2)o1 was read as NTMT1 inh inactive and CLK4 inh 1.5µM.
CC(C)Oc1ccc(CCNC(=O)c2cc3sccc3n2Cc2ccccc2)cc1OC(C)C was read as NTMT1 inh inactive.
[O-][n+]1cccc(-c2nc3c(Cl)cccc3cc2[C@@H](Nc2ncnc3cccnc23)C(F)(F)F)c1 was read as NTMT1 inh inactive.
`Cc1csc(CNc2ncnc3ccc(-c4ccc5c(c4)OCO5)cc23)n1` gave NTMT1 inh inactive.
For CN(Cc1ncc[nH]1)c1ncnc2ccc(-c3ccc4c(c3)OCO4)cc12 the results were NTMT1 inh inconclusive and DYRK1A inh 0.73µM.
Screening CC(=O)c1ccc(N2CCN(C(=S)Nc3ccccc3F)CC2)cc1 returned p53null 39C tox inactive[1.84 µM].
For N#Cc1nc(NCCCO)nc(Nc2ccccc2)n1 the results were NTMT1 inh inactive.
Screening Cc1nc(NCc2ccc(-c3cccnc3)cc2)c2ccccc2n1 returned NTMT1 inh inactive.
O=C(O)c1cc(N(Cc2ccc(C3CCCCC3)cc2)C(=O)c2ccc(Oc3ccccc3)cc2)ccc1O was read as NTMT1 inh 32µM and NNMT counter inactive.
`Cc1cnc(-c2ccccc2C(C)C)nc1NCC1CCN(c2cccnc2)C1` (stereo unspecified) gave NTMT1 inh inactive.
For C[C@H]1C(=O)N2c3ccccc3[C@@]3(O)C[C@@H]4C(=O)N[C@](C)(c5nc6ccccc6c(=O)n54)N1[C@@H]23 the results were NTMT1 inh inactive.
`CC(C)C[C@H](C(=O)O)c1cc(-c2ccc(C(F)(F)F)cc2)cc(-c2ccc(C(F)(F)F)cc2)c1` gave NTMT1 inh inactive.
For O=Cc1ccc(-c2ccc3ncnc(NCc4cccs4)c3c2)o1 the results were NTMT1 inh inconclusive and CLK4 inh 26µM.
Cc1csc(CNc2ncnc3ccc(-c4ccc5c(c4)OCO5)cc23)c1 was read as NTMT1 inh inactive.
Screening CS(=O)(=O)c1ccc([C@@H](C[C@H]2CCC(=O)C2)C(=O)Nc2cnccn2)cc1Cl returned NTMT1 inh inactive.
For C[C@]12CC[C@@H]3c4ccc(O)cc4CC[C@H]3[C@@H]1C[C@@H](O)[C@@H]2O the results were GPR32 ag inactive, NTMT1 inh inconclusive and GALC G270D up inactive.
Screening Cc1ccc(CN(C)c2ncnc3ccc(-c4ccc(CO)n4C)cc23)o1 returned CLK4 inh 23µM.
Screening COCCNCc1ccc(-c2cc3nccc(Oc4ccc(NC(=O)C5(C(=O)Nc6ccc(F)cc6)CC5)cc4F)c3s2)nc1 returned NTMT1 inh inactive.
Screening CCC(O)C(C)C1CCC(C(C)C(=O)O)O1 (stereo unspecified) returned NTMT1 inh inactive.
CN(CC1CCCO1)c1ncnc2ccc(-c3ccc4c(c3)OCO4)cc12 (stereo unspecified) was read as NTMT1 inh inactive and CLK4 inh 0.058µM.
Screening CC(C)(O)c1ccc2c(c1)C(O)C[C@H]1[C@](C)(C(=O)O)CCC[C@]21C (stereo partly specified) returned NTMT1 inh inactive.
For Fc1ccc(Nc2nc(-c3ccncc3Cl)nc3ccccc23)cc1F the results were NTMT1 inh inactive.
`C=C1C(=O)O[C@@H]2C(OC(=O)/C(C)=C\C)/C(C)=C\C(=O)/C=C(\C)C[C@H](O)[C@@H]12` (stereo partly specified) gave NTMT1 inh inactive.
For OCCCNc1cc(-c2ccnc(Nc3cccc(Cl)c3)n2)ccn1 the results were NTMT1 inh 4.5µM, OvCa metastasis inconclusive and NNMT counter 25µM.
Screening CC#CC(=O)N1CCC[C@H]1c1nc(-c2ccc(C(=O)Nc3ccccn3)cc2)c2c(N)nccn12 returned NTMT1 inh inactive.
O=C(O)c1ccc2c(c1)nc(Nc1cccc(Cl)c1)c1ccncc12 was read as NTMT1 inh 14µM!, OvCa metastasis inactive and NNMT counter inconclusive.

Screening data: PubChem, National Center for Advancing Translational Sciences (NCATS)
